Among the data in PubChem BioAssay AID652017 (The Scripps Research Institute Molecular Screening Center, 2013) are activation values, retold here.

Hit rate of the full screen: of about 370,000 compounds, about 3,800 (1%) were called active. Rule as the data show it: active = activation above about 7.8%; inactive = the rest. Many of the other results were omitted from the sample, so actives are more common in it than they were.

This assay can be described thus: SMARCA2 (BRM) function activators, primary screen, cell-based, luminescence, high throughput (AID 652017).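 Also: 0% = vehicle wells and 100% = reference activator wells.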 To be noted: MG213 cells, MMTV-luciferase reporter, dexamethasone, overnight; at 9.1 µM; stronger effect = higher value. (In a reporter assay the amount or activity of a reporter protein is the signal.)
Regarding `COc1ccc(Cn2c(C)c(C)c(C#N)c2NC(=O)Nc2ccc(F)cc2)cc1`, the activation was 13.3% (active). With `COC(=O)[C@]1(C#N)CC(=O)N(CC2CCCCC2)[C@@H]1c1ccccc1` the figure was -6.17% (inactive); with `O=S1(=O)c2ccc(Br)cc2OC[C@@H](Cc2ccccc2)N1Cc1cn(Cc2ccco2)nn1`, -0.61% (inactive). Turning to `COC(=O)C1CN(CC(C)C)CCS(=O)(=O)N1Cc1ccc(F)cc1` (stereo unspecified), the activation is 1.2% (inactive).

With `CN1CCC(=NNC(=O)c2ccc(N(Cc3ccc(Cl)cc3)S(C)(=O)=O)cc2)CC1`, the activation is -1.44% (inactive). With `O=C(CN1CCCc2ccccc21)NCc1ccc(F)cc1` the figure was 4.7% (inactive); with `COC(=O)C1CN(CCc2ccccc2)CCS(=O)(=O)N1Cc1cccc(Cl)c1` (stereo unspecified), -3.45% (inactive).

As for `Cc1cc(C)nc(Nc2n[nH]c(-c3ccccc3N)n2)n1`, the activation was 8.89% (active). As to `CC(=O)OCCN1CCCC12CCC(c1ccccc1)CC2` (stereo unspecified), the activation is -0.56% (inactive). With `Cc1ccc(Cl)cc1NC(=O)C1CCN(S(C)(=O)=O)CC1` the figure was -0.58% (inactive). With `CCOc1ncccc1C(=O)OCC(=O)N1c2ccccc2CC1C` (stereo unspecified) the figure was -1.56% (inactive); with `C=C(C)C#CC(Cc1ccccc1)N(CC1CC1)/C(N)=N/C(=O)OCc1ccccc1` (stereo unspecified), -1.63% (inactive); with `O=C(CC1CCCCC1)NCc1ccccc1`, 2.93% (inactive). Regarding `COc1ccc(-c2nc3n(c(=O)c2C#N)CCS3)c(OC)c1`, the activation was -2.7% (inactive). `COc1ccc(/C=C/C(=O)Nc2ccc(C34CC5CC(CC(O)(C5)C3)C4)cc2)cc1OC`: the activation was 9.95% (active). With `C=CCN1C(=O)[C@@H](CC(=O)NCC2CCCCC2)[C@]2(C(=O)OC)CCCCC=C12` the figure was -0.86% (inactive); with `Cc1c(C#N)c(NC(=O)c2ccccc2)n(Cc2ccccc2)c1C`, -1.06% (inactive); with `COc1ccc(-c2cc(-c3ccc(N)cc3)nc(N)c2C#N)cc1OC`, 8.11% (active). Regarding `O=C(NC1CCCC1)C(=O)c1c[nH]c2ccccc12`, the activation is 10.3% (active).

`CN(C)C(CNC(=O)c1ccc(OCc2cn3ccccc3n2)cc1)c1ccco1` (stereo unspecified): the activation is 11.2% (active). With `COc1ccc(CCNC(=O)CCNS(=O)(=O)c2cc(Br)cnc2N)cc1OC` the figure was -1.13% (inactive).

On to `COc1ccc(CN2C(=O)N3Cc4cc(OC)ccc4C3CS2(=O)=O)cc1` (stereo unspecified), for which the activation was -5.55% (inactive).

Consider `Cc1nc(N)sc1N=Nc1c(C)n(C)n(-c2ccccc2)c1=O`, for which the activation is -4.59% (inactive).

For the molecule `COC(=O)Cc1nnn2c1[C@H](C)[C@@H](OC)c1cc(Br)ccc1-2`, the activation was -2.14% (inactive). With `COC(=O)C12C=C3CC(c4ccccc4)=C3C(=O)N1Cc1[nH]c3ccccc3c1C2` (stereo unspecified) the figure was -3.71% (inactive); with `CCOc1ccc(NC(=S)N2CCC(N(C)CC3CCCO3)CC2)cc1` (stereo unspecified), 4.49% (inactive); with `CC1CCN(c2ccc(-c3ccc(NC(=O)c4ccco4)cc3)nn2)CC1`, 3.83% (inactive). With `CCCCn1c(SCC(=O)NCC2CCCO2)nc2ccc(N3CCOCC3)cc2c1=O` (stereo unspecified) the figure was -3.78% (inactive); with `COc1ccccc1C(=O)NCCC(=O)NC1=NCCS1`, -1.3% (inactive); with `COCC(=O)N[C@@H]1C[C@@H]2O[C@@H](CO)CC[C@@H]2O[C@@H]1CCc1ccc(-c2ccccc2)cc1`, 0.63% (inactive).

With `Cc1c[nH]c2cccc(-c3ccc(Cl)cc3)c12`, the activation is -2.85% (inactive).

Take `CCn1c2ccc(F)cc2c2nnc(SCCN3CCOCC3)nc21`: the activation was 0.99% (inactive). In the case of `COC(=O)c1ccc(NCc2cc(O)ccc2O)cc1`, the activation is 8.39% (active).

With `C/C(Cn1nnc2ccccc21)=N\OC(=O)c1cc(F)c(F)cc1Cl`, the activation was -0.31% (inactive). Take `COc1ccc(OCCCC(=O)NCCc2ccccc2)cc1`: the activation is 17.9% (active). Consider `Cc1nc2ccc(C(=O)N3CCN(C(=O)C(C)(C)C)CC3)cc2n1C1CCCC1`, for which the activation is -3.37% (inactive). In the case of `COc1ccc(C2C(C(C)=O)=C(O)C(=O)N2c2nccs2)cc1` (stereo unspecified), the activation was 1.1% (inactive). For the molecule `Cc1noc(C)c1S(=O)(=O)N(C)C[C@H]1Oc2c(NC(=O)Nc3ccc4c(c3)OCO4)cccc2C(=O)N([C@H](C)CO)C[C@@H]1C`, the activation was 8.33% (active). As for `COc1cccc(C(=O)Nc2nnc(S(=O)(=O)N3CCOCC3)s2)c1`, the figure is -2.26% (inactive).

Take `CC1C(=O)Nc2ccccc2N1C(=O)c1c(F)cccc1F` (stereo unspecified): the activation was 0.63% (inactive). With `CC(c1c[nH]c2ccccc12)c1c(-c2ccccc2)n(C)c2ccccc12` (stereo unspecified) the figure was -5.18% (inactive).

On to `O=C1Oc2ccccc2C(=O)/C1=C/c1ccccc1O`, for which the activation is 1.29% (inactive). With `COC(=O)Cc1ccc(NC(=S)NCc2ccco2)cc1`, the activation was -1.02% (inactive).

For `C/C(CC(=O)NC(C)(C)C)=N\NC(=O)c1ccco1`, the activation was 8.95% (active). Take `Cc1ccsc1C(=O)NC1CCCCC1C` (stereo unspecified): the activation is -1.24% (inactive). As for `CC(CCN1CCC(C(O)(c2ccccc2)c2ccccc2)CC1)Oc1ccc(C(F)(F)F)cc1` (stereo unspecified), the figure is 0.64% (inactive).

On to `COC(=O)Cc1nnn2c1[C@H](C)[C@H](c1ccccc1[N+](=O)[O-])OCC2`, for which the activation is 9.58% (active). For `C#CCCN([C@H](C(=O)OC)C(C)C)S(=O)(=O)c1ccc(F)cc1Br`, the activation was 0.37% (inactive).

As for `COc1ccc2oc(N)c(C=O)c(=O)c2c1`, the activation was 0.14% (inactive).

For the molecule `Cc1ccc2nnn(Cc3cccc(C(C)(C)C)c3O)c2c1`, the activation is -2.51% (inactive). With `COC(=O)Cc1nnn2c1[C@H](C)[C@H](c1ccccc1Br)OCC2`, the activation is -2.14% (inactive). As for `CCOC(=O)[C@]12CCCCC/C=C\1N(Cc1ccc(OC)cc1)C(=O)[C@H]2CC(=O)N1CCOCC1`, the figure is -3.81% (inactive); as for `COc1ccc2ccccc2c1CNCc1ccccn1`, 8.32% (active); as for `c1csc(-c2nnc(SCc3nc4ccccc4[nH]3)o2)c1`, -0.75% (inactive). With `O=S1(=O)c2ccc(N3CCN(Cc4ccccc4F)CC3)cc2Oc2ccccc2CN1Cc1cn(Cc2ccc(Cl)cc2)nn1` the figure was 4.05% (inactive); with `c1ccc2cc3c(NCCN4CCOCC4)ccnc3cc2c1`, 15.8% (active). In the case of `CCCn1nc(C(=O)Nc2ccc3nc(C)sc3c2)c2ccccc2c1=O`, the activation was 11.4% (active). With `CCCc1cc(=O)oc2c(C)c(OC(C)C(=O)NCC(O)c3ccccc3)ccc12` (stereo unspecified) the figure was -0.91% (inactive).

With `CC(C)CC1NC(=O)c2cc(Cl)ccc2-n2c1nc1ccccc1c2=O` (stereo unspecified), the activation is -0.02% (inactive). On to `COc1ccc(Cl)cc1C(=O)NNC(=O)c1nc2nc(C)cc(C)n2n1`, for which the activation was -0.45% (inactive). With `COCCn1c(C)cc(C(=O)CSc2nc3ccccc3c(=O)n2C(C)COC)c1C` (stereo unspecified) the figure was -2.97% (inactive). Regarding `O=C(OC12CCCN(C1)/C(=C/c1ccccc1)C2)c1ccco1` (stereo unspecified), the activation is -4.02% (inactive). As for `Cc1cccc(OC(C)C(=O)N2CCc3ccccc3C2)c1` (stereo unspecified), the figure is -2.36% (inactive); as for `COc1ccc(CN2CCOC2=O)cc1OC`, -2.13% (inactive). Consider `CC(=O)Nc1ccc(S(=O)(=O)NCC2CCC(C(=O)NCCc3ccccc3)CC2)cc1` (stereo unspecified), for which the activation is -3.64% (inactive). On to `CC(C)Oc1ccc(C(=O)NCC(=O)Nc2ccc3c(c2)CCC3)cc1`, for which the activation was 5.66% (inactive). With `O=Cc1ccc(OCc2cn3ccccc3n2)cc1` the figure was -6.54% (inactive); with `O=C(Nc1ccc(F)cc1)c1cc2c(s1)CCCC2`, 10.2% (active); with `COc1cccc(CNC(=O)[C@H]2CCCN2C(=O)[C@H]2CCCN2C(=O)c2ccc(F)cc2)c1`, -5.59% (inactive). Take `Cc1ccccc1C1=N/C(=C/c2cccnc2)C(=O)O1`: the activation is 10.3% (active). With `COc1ccc(Cn2cc(CN3[C@@H](CC(C)C)COc4cc(Br)ccc4S3(=O)=O)nn2)cc1` the figure was 0.39% (inactive); with `O=C(OC12CC3CC(CC(C3)C1)C2)c1ccc(NCc2cc(O)ccc2O)cc1`, -10.6% (inactive); with `COc1ccccc1C(=O)N1CCNC(=O)C1CC(=O)Nc1ccc(Cl)cc1` (stereo unspecified), -0.22% (inactive). For the molecule `CCCCn1c(N)c(N(CC(C)C)C(=O)c2cccc(S(=O)(=O)N3CC(C)OC(C)C3)c2)c(=O)[nH]c1=O` (stereo unspecified), the activation is -0.77% (inactive). On to `CCOC(=O)CNc1nc2ccccc2n2c(C)nnc12`, for which the activation was -1.96% (inactive). With `O=S1(=O)c2c(cccc2N2CCSCC2)Oc2ccccc2CN1Cc1cn(Cc2ccc(F)cc2)nn1` the figure was -2.23% (inactive); with `Cc1ccc(F)c(NC(=O)CCOc2ccccc2C)c1`, -0.21% (inactive). With `COc1ccc(OCC(=O)NCCc2ccc(S(N)(=O)=O)cc2)cc1` the figure was 2.09% (inactive). For `O=C(O)CSCc1ccc(C(=O)O)o1`, the activation was 0.73% (inactive). As for `Cc1cc(C)n2nc(C(=O)NC(C)(C)C)nc2n1`, the figure is 1.51% (inactive). On to `CN1C[C@]2(C=C3CCCCC3n3c(=O)n(-c4ccccc4)c(=O)n32)N=C1NC(=O)c1ccccc1` (stereo partly specified), for which the activation is -3.36% (inactive).

Consider `Cc1ccc(NC(=O)c2cnc(SCC(=O)NCC3CCCO3)n(C)c2=O)cc1` (stereo unspecified), for which the activation was 8.79% (active).

Consider `Cc1ccccc1NC(=O)COC(=O)c1ccc(Sc2ncn[nH]2)c([N+](=O)[O-])c1`, for which the activation was -3.59% (inactive). With `CCOC(=O)[C@]12CCCC3=C1N(CCC3)C(=O)[C@@H](CC(=O)NCc1cccs1)C2` the figure was -4.78% (inactive). With `CCCCCN1CCCCC(NC(=O)C(C)CCC)C1=O` (stereo unspecified) the figure was -0.09% (inactive); with `CCNC(=S)N1CCN(S(=O)(=O)c2ccc(Cl)s2)CC1`, -1.32% (inactive). As for `O=C(Nc1cccc([N+](=O)[O-])c1)N1CCc2ccccc2C1`, the figure is 12.9% (active); as for `C=CCN(C)CC#Cc1ccccc1`, 0.78% (inactive). Take `COc1ccc(CC2c3cc(OC)c(OC)cc3CC[N+]2(C)CCC(=O)OCCCCCOC(=O)CC[N+]2(C)CCc3cc(OC)c(OC)cc3C2Cc2ccc(OC)c(OC)c2)cc1OC` (stereo unspecified): the activation is 11.4% (active). Consider `COC(=O)[C@]12C[C@H](CC(=O)NCc3ccccc3)C(=O)N(CCC3=CCCCC3)C1=C[C@H](C(C)C)O[C@@H]2C1CC1`, for which the activation is 0.2% (inactive). As to `O=C(Cn1c(=O)sc2ccccc21)Nc1ccc2c(c1)OCCO2`, the activation is -0.22% (inactive).
